Test results taken from PubChem BioAssay (EPA / NIEHS).
Activity calls are given as the source filed them. How the source made its calls: active means hit-call score of the fitted dose curve at least 0.9, where 1 is the maximum; inactive means score below 0.9.

System: not listed separately
Assay: ATG_NFI_CIS: Attagene CIS-FACTORIAL HepG2 Assay for human Nuclear Factor I (NFI) (AID 2282989)
Conditions: HepG2 cis-regulatory reporter, NFI response element transcription; actives raise or lower the signal
Outline: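 Read-out: reporter mRNA via RT-PCR plus capillary electrophoresis with fluorescence detection. Transiently transfected HepG2 (endogenous TF activity on cis promoters), 24 h compound exposure; gain or loss of signal fitted against DMSO.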
With Nc1c(Br)cc([N+](=O)[O-])cc1Br the outcome was “inactive”. In the case of CCCCCCCCCCCCCC[P+](CCCC)(CCCC)CCCC, the AC50 is reported as 1240 nM (active). In the case of Cc1ccc([N+](=O)[O-])c(C)c1, the outcome is reported as “inactive”. In the case of Oc1ccc2c(c1)CCC2, the outcome is reported as “inactive”. In the case of CCOC(=O)CC(=O)C(F)(F)C(F)(F)F, the outcome is reported as “inactive”. For CN(C)C(C)(C)CO, the outcome was “inactive”. With C=CC(=O)OCC(F)(F)C(F)(F)C(F)(F)COC(=O)C=C the outcome was “inactive”. With CO[Si](C)(CCC(F)(F)C(F)(F)C(F)(F)C(F)(F)C(F)(F)C(F)(F)F)OC the outcome was “inactive”. In the case of O=S(=O)(OCC(F)(F)F)C(F)(F)C(F)(F)C(F)(F)C(F)(F)F, the outcome is reported as “inactive”. With O=C(O)C(F)(F)C(F)(F)C(F)(F)OC(F)(F)F the outcome was “inactive”. In the case of CCOC(=O)C1CC(=O)C(=C(O)C2CC2)C(=O)C1 (stereo unspecified), the outcome is reported as “inactive”. In the case of Cc1ccc(O)c(-n2nc3ccccc3n2)c1, the outcome is reported as “inactive”. In the case of CCCCOC(=O)C(C)O (stereo unspecified), the outcome is reported as “inactive”. With CCN(CC)c1ccc(N=Nc2ccccc2)cc1 the outcome was “inactive”.

Biological target: Myc proto-oncogene protein (Homo sapiens) (UniProt P01106)
Sequence (P01106 whole entry, looked up): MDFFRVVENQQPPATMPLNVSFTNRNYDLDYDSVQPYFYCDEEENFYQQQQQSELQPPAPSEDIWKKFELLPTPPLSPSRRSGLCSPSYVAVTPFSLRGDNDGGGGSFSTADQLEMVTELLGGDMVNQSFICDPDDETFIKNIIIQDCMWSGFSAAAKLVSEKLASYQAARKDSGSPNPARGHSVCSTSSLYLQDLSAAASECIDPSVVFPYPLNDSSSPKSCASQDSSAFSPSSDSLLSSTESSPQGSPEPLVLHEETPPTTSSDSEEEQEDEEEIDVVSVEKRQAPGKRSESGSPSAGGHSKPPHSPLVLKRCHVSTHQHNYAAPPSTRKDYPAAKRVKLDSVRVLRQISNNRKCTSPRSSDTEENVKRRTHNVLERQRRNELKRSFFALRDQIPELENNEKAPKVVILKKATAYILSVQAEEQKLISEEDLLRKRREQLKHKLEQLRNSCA
Assay: ATG_Myc_CIS: Attagene CIS-FACTORIAL HepG2 Assay for human Myelocytomatosis (Myc) Proto-Oncogene Transcription Factor (AID 2282990)
Conditions: HepG2, Attagene cis-reporter transcription factor activity; actives raise or lower the signal
Outline: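 After 24 h chemical treatment of HepG2 cells carrying multiplexed cis-regulated reporter constructs, reporter transcripts quantified by RT-PCR and capillary electrophoresis of fluorescent fragments. Gain or loss fitted against DMSO baseline.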
For CN1CN(C)CN(C)C1, the outcome was “inactive”. In the case of Cc1ccc2c(c1)OCC(=O)CO2, the outcome is reported as “inactive”. In the case of C=CC(=O)OCC(F)(F)C(F)(F)C(F)(F)C(F)(F)C(F)(F)C(F)(F)C(F)(F)C(F)F, the outcome is reported as “inactive”. With C[Si](Cl)(Cl)CCC(F)(F)C(F)(F)C(F)(F)C(F)(F)C(F)(F)C(F)(F)F the outcome was “inactive”. In the case of CSc1ccc(O)cc1C, the outcome is reported as “inactive”. With CCC(=O)OC(C)c1ccccc1 (stereo unspecified) the outcome was “inactive”. In the case of CCCCCCCCCCCCCCCCC, the outcome is reported as “inactive”. In the case of FC(F)(F)C(F)(F)C(F)(F)CC1CO1 (stereo unspecified), the outcome is reported as “inactive”. With CCCCCCCC/C=C\CCCCCCCC(=O)OCC(O)CO (stereo unspecified) the outcome was “inactive”. With C=C(C)CCCC the outcome was “inactive”. In the case of OCCCC(F)(F)C(F)(F)C(F)(F)C(F)(F)C(F)(F)C(F)(F)C(F)(F)C(F)(F)F, the outcome is reported as “inactive”. With CNS(=O)(=O)C(F)(F)C(F)(F)C(F)(F)C(F)(F)C(F)(F)C(F)(F)C(F)(F)C(F)(F)F the outcome was “inactive”. For CCOC(C=C(C)CCC=C(C)C)OCC, the outcome was “inactive”. For CCCCCCCC/C=C\CCCCCCCC(=O)N(C)CC(=O)O, the outcome was “inactive”. In the case of O=C1c2ccccc2C(=O)c2c(Cl)cccc21, the outcome is reported as “inactive”. In the case of O=C(O)CCC(F)(F)C(F)(F)C(F)(F)F, the outcome is reported as “inactive”. In the case of CC(C)CC=C(C=O)c1ccccc1, the outcome is reported as “inactive”. For O=C(Cl)C(F)(F)C(F)(F)C(F)(F)C(F)(F)C(F)(F)C(F)(F)F, the outcome was “inactive”. For OCC(O)CC(F)(F)C(F)(F)C(F)(F)C(F)(F)C(F)(F)C(F)(F)C(F)(F)C(F)(F)F (stereo unspecified), the outcome was “inactive”. With CCOC(=O)CCC(C)=O the outcome was “inactive”. In the case of CCC(C)CO (stereo unspecified), the outcome is reported as “inactive”. In the case of NC(=O)C(F)(F)C(F)(F)C(F)(F)F, the outcome is reported as “inactive”. With OCCCCl the outcome was “inactive”. With Nc1c(Br)cc([N+](=O)[O-])cc1Br the outcome was “inactive”. With CCCCCCCCCCCCCC[P+](CCCC)(CCCC)CCCC the outcome was “inactive”. With Cc1ccc([N+](=O)[O-])c(C)c1 the outcome was “inactive”. In the case of Oc1ccc2c(c1)CCC2, the outcome is reported as “inactive”. For CCOC(=O)CC(=O)C(F)(F)C(F)(F)F, the outcome was “inactive”. In the case of CN(C)C(C)(C)CO, the outcome is reported as “inactive”. With C=CC(=O)OCC(F)(F)C(F)(F)C(F)(F)COC(=O)C=C the outcome was “inactive”. For CO[Si](C)(CCC(F)(F)C(F)(F)C(F)(F)C(F)(F)C(F)(F)C(F)(F)F)OC, the outcome was “inactive”. For O=S(=O)(OCC(F)(F)F)C(F)(F)C(F)(F)C(F)(F)C(F)(F)F, the outcome was “inactive”. In the case of O=C(O)C(F)(F)C(F)(F)C(F)(F)OC(F)(F)F, the outcome is reported as “inactive”. For CCOC(=O)C1CC(=O)C(=C(O)C2CC2)C(=O)C1 (stereo unspecified), the outcome was “inactive”. With Cc1ccc(O)c(-n2nc3ccccc3n2)c1 the outcome was “inactive”. For CCCCOC(=O)C(C)O (stereo unspecified), the outcome was “inactive”. With CCN(CC)c1ccc(N=Nc2ccccc2)cc1 the outcome was “inactive”.
